Assay results taken from PubChem BioAssay AID1751 (National Center for Advancing Translational Sciences (NCATS), 2009).
“And” between values parts separate entries of the source, which are not always exact repeats. Equal entries are not always repeated. Inconclusive results are not listed. Values without a mark were called inactive. The source made the active and inactive calls. The call rests on the fitted dose curve; in most records, active means well fitted activation curve with a large enough effect; inconclusive means small, poorly fitted or top-dose-only effect; inactive means no such curve, though single readings can be large or run the other way.

Target: Pyruvate kinase PKM (Homo sapiens) (UniProt P14618)
Sequence (P14618 whole entry, looked up, canonical isoform): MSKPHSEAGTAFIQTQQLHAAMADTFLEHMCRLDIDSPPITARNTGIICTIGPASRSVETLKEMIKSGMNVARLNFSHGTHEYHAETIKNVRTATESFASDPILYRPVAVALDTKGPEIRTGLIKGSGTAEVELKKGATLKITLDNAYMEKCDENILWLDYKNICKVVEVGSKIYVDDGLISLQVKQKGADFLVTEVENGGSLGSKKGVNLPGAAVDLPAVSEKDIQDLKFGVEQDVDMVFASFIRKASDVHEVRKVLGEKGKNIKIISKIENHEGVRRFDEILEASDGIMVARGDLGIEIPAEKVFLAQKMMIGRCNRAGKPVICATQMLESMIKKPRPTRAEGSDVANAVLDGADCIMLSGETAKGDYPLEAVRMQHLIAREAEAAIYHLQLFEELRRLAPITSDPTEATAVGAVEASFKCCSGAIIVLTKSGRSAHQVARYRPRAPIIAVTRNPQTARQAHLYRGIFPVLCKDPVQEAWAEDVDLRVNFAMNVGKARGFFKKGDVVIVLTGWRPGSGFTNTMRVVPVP
Assay: Confirmation Concentration-Response Assay for Activators of Human Muscle isoform 2 Pyruvate Kinase
Conditions: purified hPK-M2, Kinase-Glo ATP luminescence, 1 h; series mostly up to 57.5 µM; activation (negative = inhibition): at the top concentration
Text: NIH Chemical Genomics Center [NCGC] Matthew G. Vander Heiden, M.D., Ph.D. [Harvard Medical School, 77 Avenue Louis Pasteur, Boston, MA 02115] MLPCN Grant: 1 R03 MH085679-01 NCGC Assay Overview: Human pyruvate kinase muscle 2 (hPK-M2) enzyme was supplied as a highly purified (>95% pure) preparation from Harvard Medical School and assayed for its ability to generate ATP from ADP using phosphoenolpyruvate (PEP) as a substrate. ATP generation was detected in a coupled reaction by luciferase-mediated luminescence, an ATP-dependent process. Pyruvate kinase substrates, PEP and ADP, were present in the assay at Km and approximately 10-fold below Km respectively. The enzyme was assayed at an intermediate level of activity to screen for both inhibitors and activators.
NCGC Assay Protocol Summary: Three uL of substrate mix (at r.t.) in assay buffer (50 mM Imidazole pH7.2, 50 mM KCl, 7 mM MgCl2, 0.01% Tween 20, 0.05% BSA) was dispensed into white solid bottom 1,536 well microtiter plates so that the final concentrations of substrates in the assay were 0.1 mM ADP and 0.5 mM PEP. 23 nL of compound were delivered by a pin tool and 1 uL of enzyme mix (final concentration of 0.1 nM) in assay buffer (4 degree Celsius) was added. Plates were incubated at room temperature for 1 hour. Two uL of detection mix (Kinase-Glo, Promega; at 4 degree Celsius protected from light) was added and luminescence read by a ViewLux (Perkin Elmer) at 1 second exposure/plate. Data were normalized to the uninhibited (column 3) and AC100 inhibition (no enzyme in column 2). To monitor activation, the first column contained a titration of the activator, NCGC00031955-03 (16-point 1:2 dilutions in duplicate starting at 57 uM) and the first 16 rows of column 4 contained 57 uM of NCGC00031955-03.

**Q.** With `CN1CCOc2ccc(S(=O)(=O)N3CCN(S(=O)(=O)c4c(F)cccc4F)CC3)cc21` as the compound, how does the Potency read?
**A.** 2010 nM (active)

**Q.** For `Cc1cc2c(s1)c1cnn(Cc3ccc(F)c(F)c3F)c(=O)c1n2C`, which Potency is on record?
**A.** 713 nM (active)

**Q.** How did the “activation (negative = inhibition)” value turn out when `O=S(=O)(/N=C(/Sc1ccccc1)c1ccccc1)c1ccccc1` was run?
**A.** -4.23%

**Q.** With `CCCc1cc(F)c(S(=O)(=O)N2CCN(S(=O)(=O)c3ccc4c(c3)OCCO4)CC2)cc1F` as the compound, how does the Potency read?
**A.** 800 nM (active)

**Q.** How did the Potency turn out when `Cn1c2cc(C=O)sc2c2cnn(Cc3ccccc3F)c(=O)c21` was run?
**A.** 7.1 nM (active)

**Q.** How did the “activation (negative = inhibition)” value turn out when `Cc1cc2[nH]c3c(=O)n(Cc4ccccc4F)ncc3c2s1` was run?
**A.** 28.4%

**Q.** With `Cn1c2cc(C#N)sc2c2cnn(Cc3ccccc3F)c(=O)c21` as the compound, how does the Potency read?
**A.** 11.3 µM (active) and 22.5 nM (active)

**Q.** Which Potency does the source give for `O=S(=O)(c1ccc2c(c1)OCCO2)N1CCCN(S(=O)(=O)c2c(F)cccc2F)CC1` here?
**A.** 566 nM (active)

**Q.** For `COC(=O)c1cc2c(s1)c1cnn(Cc3ccccc3F)c(=O)c1n2C`, which Potency is on record?
**A.** 39.1 nM (active)

**Q.** For `O=S(=O)(c1c(F)cccc1F)N1CCN(S(=O)(=O)c2c(F)cccc2F)CC1`, which Potency is on record?
**A.** 50.5 nM (active)

**Q.** `CC(=O)Nc1cc2c(s1)c1cnn(Cc3ccccc3F)c(=O)c1n2C` was tested. Which Potency did it give?
**A.** 17900 nM (active)

**Q.** Which Potency does the source give for `Cn1c2ccsc2c2ncn(Cc3ccccc3F)c(=O)c21` here?
**A.** 17900 nM (active)

**Q.** Which “activation (negative = inhibition)” value does the source give for `CC(C)N1C(=S)SC(C)(C)C1NO` (stereo not drawn) here?
**A.** -4.61%

**Q.** Which Potency does the source give for `O=S(=O)(c1ccc2c(c1)OCCO2)N1CCN(S(=O)(=O)c2c(F)cccc2F)CC1` here?
**A.** 35.7 nM (active)

**Q.** For `Cc1cc2c(s1)c1cnn(Cc3ccc(F)cc3)c(=O)c1n2C`, which Potency is on record?
**A.** 25.3 nM (active)

**Q.** How did the Potency turn out when `Cc1cc2c(s1)c1cnn(Cc3ccc(S(C)(=O)=O)cc3)c(=O)c1n2C` was run?
**A.** 4500 nM (active)

**Q.** How did the Potency turn out when `Cc1nc2ccc(S(=O)(=O)N3CCN(S(=O)(=O)c4c(F)cccc4F)CC3)cc2s1` was run?
**A.** 63.5 nM (active)

**Q.** `Cc1cc2c(s1)c1cnn(Cc3cccc(Cl)c3)c(=O)c1n2C` was tested. Which Potency did it give?
**A.** 101 nM (active)

**Q.** `Cc1cc2c(s1)c1cnn(Cc3ccc(C(C)C)cc3)c(=O)c1n2C` was tested. Which Potency did it give?
**A.** 63.5 nM (active)

**Q.** With `O=S(=O)(c1ccc2c(c1)OCO2)N1CCN(S(=O)(=O)c2c(F)cccc2F)CC1` as the compound, how does the Potency read?
**A.** 127 nM (active)

**Q.** `Cc1cc2c(s1)c1cnn(Cc3ccc(C(F)(F)F)cc3F)c(=O)c1n2C` was tested. Which Potency did it give?
**A.** 16000 nM (active)

**Q.** Which Potency does the source give for `Cc1cc2c(s1)c1cnn(Cc3ccc(C)c(F)c3F)c(=O)c1n2C` here?
**A.** 56.6 nM (active)

**Q.** `Cn1c2cc(CO)sc2c2cnn(Cc3ccccc3F)c(=O)c21` was tested. Which Potency did it give?
**A.** 28.4 nM (active)

**Q.** `CCN1CCc2c(sc(NC(=S)NC(=O)c3ccccc3)c2C#N)C1` was tested. Which “activation (negative = inhibition)” value did it give?
**A.** -9.17%

**Q.** Which Potency does the source give for `O=S(=O)(c1ccc2c(c1)OCCO2)N1CCN(S(=O)(=O)c2ccccn2)CC1` here?
**A.** 505 nM (active)

**Q.** `CC(=O)c1cc2c(s1)c1cnn(Cc3ccccc3F)c(=O)c1n2C` was tested. Which Potency did it give?
**A.** 7.1 nM (active)

**Q.** How did the Potency turn out when `Cn1c2ccsc2c2cnn(Cc3ccccc3F)c(=O)c21` was run?
**A.** 318 nM (active)

**Q.** For `O=S(=O)(c1ccc2c(c1)OCCO2)N1CCN(S(=O)(=O)c2ccc3c(c2)OCCO3)CC1`, which Potency is on record?
**A.** 179 nM (active)

**Q.** `O=S(=O)(c1cccc(F)c1)N1CCN(S(=O)(=O)c2ccc3c(c2)OCCO3)CC1` was tested. Which Potency did it give?
**A.** 284 nM (active)

**Q.** `Cc1ccc(Cn2ncc3c4sc(C)cc4n(C)c3c2=O)c(C)c1` was tested. Which Potency did it give?
**A.** 56.6 nM (active)

**Q.** How did the “activation (negative = inhibition)” value turn out when `O=C1C(=C2SCCCS2)CC/C1=C\c1ccc(F)cc1` was run?
**A.** -86.9%

**Q.** With `Nc1cccc(-c2cn3cc(C(F)(F)F)cc(Cl)c3n2)c1` as the compound, how does the “activation (negative = inhibition)” value read?
**A.** -66.6%

**Q.** With `O=S(=O)(NCC1CN(S(=O)(=O)c2c(F)cccc2F)C1)c1ccc2c(c1)OCCO2` as the compound, how does the Potency read?
**A.** 2530 nM (active)
